Rows were chosen to be rich in hits. Some 5.4% of all compounds tested hit in one or more screens of this group.
SKKanGAS inh: SKKanGAS growth inhibition | 300,000 tested, 1.3% active | S. pyogenes SKKanGAS, kanamycin growth, BacTiter-Glo, 6 h | inhibition, % at 7.5 µM;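 active = mean replicate score, as percent of positive control median, at least 50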;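 note: strain carries kanamycin resistance gene driven by streptokinase promoter and grows in 40 µg/ml kanamycin; loss of luminescence reflects streptokinase promoter inhibition or plain growth inhibition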
Calb FLC: affects C. albicans growth with fluconazole. C. albicans CaCi-2 (fluconazole-resistant clinical isolate) + fluconazole, Alamar Blue growth, 48 h. growth inhibition, % (test concentration not listed). 300,000 tested, 0.57% active. AID 1979;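 active = growth inhibition above about 58% in most replicates, limit read from the data, passing the limit was not always enough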;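 note: all wells also contain fluconazole at 8 µg/ml as a sub-toxic cotreatment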
Beta apoptosis: blocks beta cell apoptosis; 300,000 tested, 0.8% active; protection from apoptosis, % (no concentration beside the values); INS-1E cytokine-induced death, ATP luminescence, 48 h; percent of positive-control rescue, neutral wells zero;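 active = Every replicate reaches about 75%, or at least half do and their mean reaches it too, limit read from the data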;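 note: higher means more ATP so stronger rescue from cytokine killing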
CSC inhib: cancer stem cell inhibition. cancer stem cell-like cells viability, luminescence. 300,000 tested, 1.1% active. inhibition, % at 7.5 µM; in the data active = inhibition above about 75%; tested in HMLE shEcad cells
Mdm2-MdmX inh: inhibitors of human Mdm2/MdmX interaction; O15151+Q00987; SaOS-2 split-luciferase Mdm2/MdmX complementation, luminescence; inhibition, % at 8 µM; 330,000 tested, 3% active; AID 485346;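 active = inhibition of at least 50% at 8 µM in the primary screen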
Target sequence (O15151 whole entry, looked up): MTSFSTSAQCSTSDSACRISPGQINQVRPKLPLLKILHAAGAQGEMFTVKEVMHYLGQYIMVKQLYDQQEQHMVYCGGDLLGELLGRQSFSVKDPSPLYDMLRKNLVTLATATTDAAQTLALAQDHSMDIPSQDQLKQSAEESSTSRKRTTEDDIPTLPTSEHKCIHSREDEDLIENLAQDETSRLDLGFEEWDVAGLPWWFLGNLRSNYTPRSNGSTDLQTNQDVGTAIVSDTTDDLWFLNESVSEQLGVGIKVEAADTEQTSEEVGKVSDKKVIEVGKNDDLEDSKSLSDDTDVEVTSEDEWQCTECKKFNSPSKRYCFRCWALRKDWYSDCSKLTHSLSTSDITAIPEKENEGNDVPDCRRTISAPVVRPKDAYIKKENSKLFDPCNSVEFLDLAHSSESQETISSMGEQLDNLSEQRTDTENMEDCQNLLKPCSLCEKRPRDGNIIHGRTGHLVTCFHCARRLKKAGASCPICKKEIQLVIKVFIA
Target sequence (Q00987 whole entry, looked up): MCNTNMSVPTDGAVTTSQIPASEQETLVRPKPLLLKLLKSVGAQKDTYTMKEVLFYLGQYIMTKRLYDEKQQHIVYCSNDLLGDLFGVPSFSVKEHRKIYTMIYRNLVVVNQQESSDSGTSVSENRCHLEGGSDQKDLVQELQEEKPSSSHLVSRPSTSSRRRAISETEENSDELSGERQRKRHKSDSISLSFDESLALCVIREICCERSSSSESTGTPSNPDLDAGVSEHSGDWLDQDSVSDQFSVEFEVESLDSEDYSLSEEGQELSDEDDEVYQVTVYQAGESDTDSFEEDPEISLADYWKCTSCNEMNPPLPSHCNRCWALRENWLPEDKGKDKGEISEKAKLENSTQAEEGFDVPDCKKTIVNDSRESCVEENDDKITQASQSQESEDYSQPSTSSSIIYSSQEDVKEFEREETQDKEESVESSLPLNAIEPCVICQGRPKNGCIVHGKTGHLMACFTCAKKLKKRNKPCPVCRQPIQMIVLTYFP
MPTP inh: blocks calcium-induced mitochondrial swelling | isolated mouse mitochondria, Ca2+ swelling absorbance, 30 min | inhibition, % at 10 µM | 360,000 tested, 1.4% active | AID 602449;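 active = inhibition of 50% or more, scaled per plate between neutral and stimulator controls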
Mdm2-MdmX conf: confirmation of human Mdm2/MdmX interaction inhibitors; AID 489028; shares compounds with Mdm2-MdmX inh; 10,000 tested, 55% active; inhibition, % at 8 µM; Mdm2-MdmX binding, luminescent assay; in the data active = inhibition above about 40%
FLuc counter: counter-screen for Mdm2/MdmX inhibitors: full-length luciferase. 6,200 tested, 77% active. shares compounds with Mdm2-MdmX inh. SaOS-2 full-length luciferase counterscreen, luminescence. inhibition, % at 8 µM;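 active = mean inhibition at 8 µM reaching about 37%, which flags the compound as non-specific, limit read from the data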;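 note: p53-null SaOS-2 cells with luciferase driven by a doxycycline-inducible promoter; compound on cells about two nights before reading with doxycycline added after day one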
Of the large screens only hits and unclear results are named; the others gave an inactive call (follow-up assays come after a bar, where shown).

O=C(CCCc1c[nH]c2ccccc12)NCc1ccc2c(c1)OCO2	Calb FLC inconclusive
COc1ccc(N/N=C(\C=N\O)C(=O)c2ccc(OC)cc2)cc1	Mdm2-MdmX inh 56 | Mdm2-MdmX conf 56 | FLuc counter 60
Cc1ccc(-c2nc3ncccc3o2)cc1NC(=O)Cc1ccc(Cl)cc1	Mdm2-MdmX inh 92.6 (no result: CSC inhib) | Mdm2-MdmX conf inactive
C=CCNC(=O)/C(C#N)=C/c1c(N2CCN(c3ccc(OC)cc3)CC2)nc2c(C)cccn2c1=O	none
CCc1c(C)sc2nc(C(C)C)nc(SCC(=O)N3CCc4ccccc4C3)c12	SKKanGAS inh 62.5, Beta apoptosis 104.8, CSC inhib 191.7, Mdm2-MdmX inh 94.7 (no result: MPTP inh) | Mdm2-MdmX conf 57.5 | FLuc counter 74.3
COc1ccccc1NC(=O)CCCC(=O)OC(C)C(=O)c1ccccc1 (stereo unspecified)	none (no result: CSC inhib)
CCOc1cc(/C=C/c2ccc3cccc([N+](=O)[O-])c3n2)ccc1O	none
COc1ccc2[nH]c3c(N4CCC(O)(c5cccc(C(F)(F)F)c5)CC4)ncnc3c2c1	Mdm2-MdmX inh 75 | Mdm2-MdmX conf 67 | FLuc counter inactive
COc1cccc2c1C(CO)N1C(C#N)C3CC(C(=O)O)C(C1C2)N3C (stereo unspecified)	Mdm2-MdmX inh 100 (no result: SKKanGAS inh, Calb FLC) | Mdm2-MdmX conf 100 | FLuc counter 52
O=C(CN1C(=O)S/C(=C/c2ccncc2)C1=O)N1CCOCC1	Mdm2-MdmX inh 65 | Mdm2-MdmX conf inactive
O=C(/C=C/c1ccc([N+](=O)[O-])cc1)Nc1cccnc1	none
CCN(Cc1ccccc1)S(=O)(=O)c1ccc(C(=O)N(CCCN(C)C)c2nc3ccc(F)cc3s2)cc1	none
CSCCC1NC(=O)N(CC(=O)Nc2cc(C)on2)C1=O (stereo unspecified)	none (no result: SKKanGAS inh, Calb FLC, CSC inhib)
Cc1c(-c2ccc(Cl)cc2)oc(=O)c2c(N)n(-c3ccccc3)nc12	Mdm2-MdmX inh 85.9 | Mdm2-MdmX conf inactive
COc1cc2c(C(=O)Nc3ccc4c(c3)OCO4)cn(CC(C)C)c(=O)c2cc1OC	none (no result: Beta apoptosis, MPTP inh)
COc1ccccc1/C=C1\SC(=S)N(CCC(=O)Nc2ccc(C(=O)O)c(O)c2)C1=O	none
Cn1c(C(=O)NCc2ccccc2)cc2oc3ccccc3c21	Mdm2-MdmX inh 88 | Mdm2-MdmX conf 87 | FLuc counter inactive
Cc1cccc(NC(=O)/C(C#N)=C/c2cn(CC(=O)NCc3ccco3)c3ccccc23)c1C	Mdm2-MdmX inh 90 | Mdm2-MdmX conf 49 | FLuc counter 65
COC(=O)C1=C(C)N(Cc2ccccc2)C(=O)N[C@H]1c1cccc(C(F)(F)F)c1	none
O=C(CN1C(=O)/C(=C/c2ccccc2)SC1=S)N1CCN(CCc2ccccn2)CC1	Mdm2-MdmX inh 84 (no result: Calb FLC) | Mdm2-MdmX conf 54 | FLuc counter inactive
COC(=O)C1=C(C)N(Cc2ccccc2)C(=NCCc2ccccn2)N[C@H]1c1cccc(C(F)(F)F)c1	Mdm2-MdmX inh 81 (no result: SKKanGAS inh, Calb FLC) | Mdm2-MdmX conf 51 | FLuc counter 59
Clc1ccc(-c2noc(CSc3nnc(-c4ccncc4)n3-c3ccccc3)n2)cc1	none (no result: CSC inhib)
Cc1cc(C)c(S(=O)(=O)c2ccccc2)c(OC(=O)c2c(Cl)cc(Cl)cc2Cl)n1	Mdm2-MdmX inh 52 | Mdm2-MdmX conf inactive
COc1ccc(-c2oc3ncnc(NCCN4CCOCC4)c3c2-c2ccc(OC)cc2)cc1	Mdm2-MdmX inh 80 | Mdm2-MdmX conf inactive
CCN1CCCC1CNS(=O)(=O)c1ccc(Cl)c(C(F)(F)F)c1 (stereo unspecified)	none
Cc1ccc2c(c1)Oc1ccc(NC(=O)CCl)cc1C(=O)N2	Mdm2-MdmX inh 91.7 | Mdm2-MdmX conf 86.8 | FLuc counter 53.7
Cc1ccc(C2=NN(C(=O)CCl)C(c3ccco3)C2)o1 (stereo unspecified)	Mdm2-MdmX inh 100 (no result: Beta apoptosis, CSC inhib) | Mdm2-MdmX conf 99 | FLuc counter 58
COC(=O)CC1C(=O)NCCN1C(=O)c1ccc(Cl)cc1 (stereo unspecified)	none
